Results on 93 molecules are retold here after PubChem BioAssay AID463173 (ICCB-Longwood Screening Facility, Harvard Medical School, 2010).

SMILES strings stand for the structures. About 1,700 (3.3%) of roughly 52,000 compounds were called active. Many of the other results were omitted from the sample, so actives are more common in it than they were. Unmarked numbers belong to inactive results. Cut-off read from the data, not from the text of the source: active = survival mostly below about 52% (no sharp cut-off); inactive = mostly above about 56%.

The test system of the assay is Wild type. In words: growth inhibition of S. aureus wild type versus tarO mutant, primary screen, teichoic acid synthesis inhibitors, RN4220, OD600 (AID 463173). The following applies: S. aureus RN4220 wild type/DeltatarO growth, OD600, 18 h, stronger effect = lower value, screened at 18.75 µg/mL (by protocol).
With `O=C(NC1CC(=O)N(c2ccc(Cl)cc2)C1)c1ccc(S(=O)(=O)N2CCOCC2)cc1` (stereo not drawn), the survival is 91%.
In the case of `COc1cc(OC)c(NC(=O)CC(c2cccs2)N2Cc3ccccc3C2=O)cc1Cl` (stereo not drawn), the survival was 101%.
For `Cc1ccc(CN2CCC(CNC(=O)Nc3ccc(Cl)cc3)C2)cc1` (stereo not drawn) the value was 53%.
In the case of `COCCN(Cc1ccc(C)c(Br)c1)S(=O)(=O)c1ccc2[nH]c(=O)ccc2c1` it was -3% (active); in that of `Oc1cccc2c1NCCC2`, 113%.
For `CCc1cnc2c(c1SCC(=O)NCc1ccc(C)cc1)c(=O)n(C)c(=O)n2C` the value was 67%.
For `Cc1ccc(C)c(N2CCN(c3nc4ccccc4n4c(C)nnc34)CC2)c1`, the survival was 87%.
For `COc1ccc(OCCCCn2c(-c3ccc(Cl)cc3)nc3ccccc3c2=O)cc1`, the survival was 38%.
For `COc1ccc2sc(N(Cc3cccnc3)C(=O)c3cccs3)nc2c1` the value was 64%.
`Cc1ccc(C)c(Cn2c(C(C)NC(=O)c3ccccc3)nc3ccccc32)c1` (stereo not drawn): the survival is 88%.
Turning to `Clc1ccc(Nc2c(-c3ccccc3Cl)nc3ccc(Cl)cn23)cc1`, the survival is 25%.
With `O=C1c2[nH]nc(-c3ccccc3O)c2C(c2ccc(F)cc2)N1CCO` (stereo not drawn), the survival is 81%.
Take `COc1ccc(-c2nn3c(-c4ccc(C)cc4)nnc3c3ccccc23)cc1`: the survival is 70%.
For `O=S1(=O)c2ccccc2N(Cc2ccccc2)c2ccccc21` the value was 69%; for `COC(=O)c1ccccc1NC(=O)C1=C(C)C(=O)OC12CCC(C)CC2` (stereo not drawn), -6% (active); for `COC(=O)c1ccc(NC(=O)C(=O)NCC(c2cccnc2)N2CCc3ccccc32)cc1` (stereo not drawn), 47%.
For `Fc1ccc(Nc2ncnc3c2nc2n3CCCC2)cc1`, the survival was 76%.
For `Cc1cccc(C)c1Nc1c(-c2ccccc2F)nc2cccc(C)n12` the value was 7% (active); for `CCOC(=O)c1cnc2c(C)c(Cl)ccc2c1NCCc1ccc(OC)c(OC)c1`, 4% (active); for `CCCCN(CCCC)c1ncnc2c1cnn2-c1cccc(C)c1`, 91%.
Regarding `CCCCN(CC)CCCNC(=O)c1c(C)oc2ncnc(N3CCOCC3)c12`, the survival is 14% (active).
For `Cc1c(Cl)cccc1-n1nc(C)c2c(C)cc(=O)n(CC(=O)N3CCCc4ccccc43)c21` the value was 71%; for `COc1ccccc1OCCCn1c(C2CC(=O)N(c3ccc(F)cc3)C2)nc2ccccc21` (stereo not drawn), 101%.
In the case of `Cc1oc2ncnc(N3CCOCC3)c2c1C(=O)N1CCN(c2cccc(C(F)(F)F)c2)CC1`, the survival is -6% (active).
`CCCOc1ccc(-c2nc(N3CCCCC3)c3ccccc3n2)cc1`: the survival was 0% (active).
On to `Cc1ccc2oc(-c3ccc(NC(=O)c4cccc(F)c4)c(C)c3)nc2c1`, for which the survival was 100%.
With `CC1CCN(C(=O)c2c(NC(=O)c3ccccc3F)sc3c2CCC(C(C)(C)C)C3)CC1` (stereo not drawn), the survival was -2% (active).
In the case of `Cc1cccc(C(=O)Nc2cccc(OCc3cc(=O)n4ccccc4n3)c2)c1` it was 72%; in that of `O=C(NCCc1ccc(Cl)cc1)c1cc2c(s1)-c1ccccc1OC2`, 105%.
With `Cc1cccc(-c2nc3c4ccccc4nc(NCCc4ccccc4)n3n2)c1`, the survival was 3% (active).
Turning to `CCCC(=O)NCC(c1ccc2c(c1)OCO2)N1CCN(c2ccccc2)CC1` (stereo not drawn), the survival was 92%.
`Cc1c(-c2nc(-c3ccc4c(c3)OCO4)no2)nnn1-c1ccc(C(C)C)cc1`: the survival is 73%.
In the case of `CCc1cccc(NC(=O)CN(C)S(=O)(=O)c2ccc3c(c2)CCCN3C(C)=O)c1` it was 83%.
Turning to `O=C(CSc1nccn1Cc1ccc(F)cc1)NC1CCCC1`, the survival was 68%.
In the case of `Cc1ccccc1CCNC(=O)c1ccc2c(c1)c(C)c(C)n2Cc1ccccc1` it was 124%; in that of `CCOc1ccc(-n2c(SCC(=O)Nc3cc(C)on3)nc3c([nH]c4ccccc43)c2=O)cc1`, 69%; in that of `Cc1ccc2cccc(NC(=O)c3ccc(-c4ccc(Cl)cc4Cl)o3)c2n1`, 69%.
In the case of `Cc1nnc(N2C(=O)c3oc4ccccc4c(=O)c3C2c2ccc(C(C)(C)C)cc2)s1` (stereo not drawn) it was 129%.
Take `O=C(NCCc1ccccc1)c1ccc2c(c1)N(Cc1ccc(F)cc1Cl)C(=O)CS2`: the survival is 67%.
As for `COc1ccc(NC(=O)CN2C(=O)c3cccnc3Sc3ccccc32)cc1OC`, the survival is 81%.
For `Oc1ccccc1-c1nc2cnccn2c1Nc1ccc(Cl)cc1` the value was -16% (active); for `CCOC(=O)Cn1c(=O)n(CC2CCCO2)c2nc(-c3ccc(CC)cc3)nc(C(N)=O)c21` (stereo not drawn), 81%.
In the case of `COc1cc(CNCCSc2nnnn2C)cc(Cl)c1OCc1ccccc1` it was 59%; in that of `COc1nnc(-c2ccc(N3CCCCC3)c(NC(=O)c3ccc(C)cc3)c2)c2ccccc12`, 36%.
In the case of `Cc1ccc(Cl)cc1N1CCN(C(=O)c2cn(CC(C)C)c(=O)c3c2c2ccccc2n3C)CC1` it was 87%; in that of `CC1CCN(C(=O)Cn2c(SCC(=O)NC(C)(C)C)nc3ccccc32)CC1`, 102%; in that of `O=C(O)CCc1ccc(-c2cccs2)n1CC(=O)Nc1ccccc1C(F)(F)F`, 105%.
Take `CCCn1c(NCc2ccccc2C)nc2ccccc21`: the survival was 95%.
In the case of `NCc1ccc2[nH]c(=O)[nH]c2c1` it was 104%; in that of `CC(C)c1ccc(C(=O)Nc2cccc3cccnc23)cc1`, -3% (active).
In the case of `O=C(NCc1cccc(F)c1)c1ccc2nc(CCc3ccccc3)oc2c1` it was 71%; in that of `Cc1ccc(NS(=O)(=O)c2ccc3[nH]c4c(c3c2)CCCCCC4)cc1C`, -3% (active).
As for `COc1cc(C(=O)OCc2cc(=O)n3nc(C(C)C)sc3n2)cc(OC)c1OC`, the survival is 78%.
Consider `Cc1ccc(CNC(=O)c2ccc3c(c2)NC(=O)C(CS(=O)(=O)Cc2cccc(F)c2)N3)cc1` (stereo not drawn), for which the survival was 117%.
In the case of `Fc1ccc(-c2nc(-c3cccs3)c(-c3cccs3)[nH]2)cc1` it was 79%; in that of `O=C(NCc1ccccc1Cl)c1cc(=O)[nH]c2ccc(S(=O)(=O)N3CCCCC3)cc12`, 83%.
For the molecule `O=C(Cn1nnc(-c2ccccc2)n1)N1CCCCC1`, the survival is 109%.
In the case of `COc1cc(C2CC(=O)N(Cc3cccc(F)c3)c3ccccc3S2)cc(OC)c1OC` (stereo not drawn) it was 83%; in that of `Cc1ccc(C)c(N2CCN(c3cc(C)nc4c(-c5ccc(Cl)cc5)c(C)nn34)CC2)c1`, 96%.
As to `CCOc1ccc(-c2cn3c(n2)sc2cc(C(=O)NCCCc4ccccc4)ccc23)cc1`, the survival was 96%.
In the case of `Cc1ccc(Cl)cc1N1CCN(C(=O)C2CCCN(Cc3nc(-c4cccc(Cl)c4)oc3C)C2)CC1` (stereo not drawn) it was 84%; in that of `CCOc1ccc(NC(=O)/C(C#N)=C\c2cc(C)n(C)c2C)cc1`, 103%.
As to `O=C(Cn1nc(-c2ccc(Cl)cc2)ccc1=O)NCCc1ccccc1`, the survival was 45%.
Regarding `CCc1ccc(CN(Cc2ccco2)c2cnc(S(C)(=O)=O)nc2C(=O)Nc2c(C)cccc2C)cc1`, the survival was 70%.
In the case of `Cc1ccc(C)c(NC(=O)C(Cc2ccccc2)n2cccc2)c1` (stereo not drawn) it was 134%; in that of `CCN(C(=O)c1cc2c(s1)-c1c(C)cccc1OC2)c1ccccc1F`, 96%.
In the case of `CC1=C(C(=O)Nc2ccccc2)C(c2ccc(C)o2)NC(=S)N1` (stereo not drawn) it was 109%.
On to `CCCN(C(=O)c1cc2c(s1)-c1ccccc1SC2)c1ccccc1F`, for which the survival was 1% (active).
On to `COc1ccc(S(=O)(=O)N(C)Cc2nc(-c3cccc(C)c3)no2)cc1`, for which the survival is 74%.
With `CCOC(=O)N1CCc2c(sc3c2c(=O)n(-c2ccc(Cl)cc2)c(=O)n3Cc2cccc(OC)c2)C1`, the survival was 120%.
Turning to `COc1ccccc1N1CCN(C(=O)CN2C(=O)COc3ccc(S(=O)(=O)N4CCC(C)CC4)cc32)CC1`, the survival was 98%.
Turning to `COC(=O)c1c(NC(=O)CCCOc2cccc(C)c2)sc2c1CCC2`, the survival is 12% (active).
Regarding `Cc1ccc(C)c(Cn2nc(C)n3c(cc4cc(C)ccc43)c2=O)c1`, the survival was 79%.
In the case of `Cc1ccc2cccc(NC(=O)c3ccc(-c4cc(Cl)ccc4Cl)o3)c2n1` it was 71%; in that of `Cc1cc(OC(C)C(=O)Nc2c(C(=O)c3ccc(F)cc3)oc3ccccc23)ccc1Cl` (stereo not drawn), 68%.
As for `COc1ccc(NC(=O)c2nc(S(=O)(=O)Cc3ccc(C)cc3)ncc2Cl)cc1`, the survival was 81%.
In the case of `COc1ccc2c(c1)c1c(c(=O)n(CCc3ccccc3)c(=O)n1Cc1ccc(Cl)cc1)n2C` it was 63%; in that of `CCCCN(CC)CCNC(=O)c1cn(CCOC)c(=O)c2c1c1ccccc1n2C`, 89%; in that of `Cc1ccc(-c2nc(CS(=O)(=O)CC(=O)N3CCN(c4cccc(C)c4C)CC3)c(C)o2)cc1`, 129%.
With `COc1ccc(-c2noc(CN(C)S(=O)(=O)c3c(C)cc(C)cc3C)n2)cc1OC`, the survival is 78%.
In the case of `COC(=O)c1scc(-c2ccc(C)cc2)c1S(=O)(=O)N1CCN(c2cccc(OC)c2)CC1` it was 53%.
In the case of `COC(=O)c1c(NC(=O)CS(=O)(=O)c2ccc(C)cc2)sc2c1CCCC2` it was -6% (active); in that of `O=C(c1ccccc1)N1CCC(c2nc3c(nnn3Cc3ccccc3)c(=O)[nH]2)CC1`, 0% (active).
As for `Cc1cc(Nc2cc(Cl)ccc2C)n2nc(-c3ccccc3)nc2n1`, the survival is 93%.
For `Cc1c(C(=O)Nc2ccc(F)c(Cl)c2)oc2ccc(S(=O)(=O)N(C)C3CCCCC3)cc12`, the survival is 99%.
Consider `CC(C)(C)c1ccc(S(=O)(=O)NCc2nc3cccnc3n2Cc2ccccc2Cl)cc1`, for which the survival is 14% (active).
`Cc1ccc(-c2nc(CCNC(=O)C(=O)Nc3ccc(C)c(Cl)c3)cs2)cc1`: the survival was 47%.
For `O=C(c1ccccc1)N1CCc2cc(CNS(=O)(=O)c3ccc(Cl)s3)ccc21` the value was 66%; for `Cc1ccc(N(C)C(=O)C2CCN(S(=O)(=O)c3cn(C)cn3)CC2)cc1`, 10% (active).
In the case of `COc1cc2c(cc1OC)C(COc1ccc(F)cc1)N(C(=O)c1ccc(S(=O)(=O)N3CCCC3)cc1)CC2` (stereo not drawn) it was 88%; in that of `Cc1ccccc1-c1nc(CN2CCC(C(=O)NCc3ccccc3Cl)CC2)c(C)o1`, 85%.
Regarding `CCCCOC(=O)CSc1ncnc2sc3c(c12)CCC(C)C3` (stereo not drawn), the survival is 15% (active).
Turning to `NC(=O)c1ccccc1NC(=O)c1ccc(-c2ccc(Br)cc2)o1`, the survival is 95%.
